A short description of assay [1]: qHTS assay to test for compound auto fluorescence at 535 nm (green) in HEK293 cells (AID 720680). Further: potency means the concentration at half of the fitted maximal effect. A general note: Quantitative high-throughput screening tests each substance at several concentrations.
A short description of assay [2]: qHTS assay to test for compound auto fluorescence at 535 nm (green) in HEK293 cell free culture (AID 720682). Further: potency means the concentration at half of the fitted maximal effect. Put shortly: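 Intrinsic compound fluorescence is measured in culture medium containing 10% FBS, with excitation at 485 nm and detection at 535 nm, referenced to fluorescein.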
A short description of assay [3]: qHTS assay to test for compound auto fluorescence at 590 nm (red) in HEK293 cell free culture (AID 720683). Put shortly: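 Cell-free wells of DMEM with 10% FBS received compound, and intrinsic fluorescence was read at excitation/emission 540/590 nm. Values expressed as equivalence to Rose Bengal sodium.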
The nature of assay [4]: qHTS assay to test for compound auto fluorescence at 590 nm (red) in HepG2 cell free culture (AID 720684). The procedure, abridged: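 Rose Bengal sodium served as the reference for red signal. Test compounds were dispensed into serum-containing MEM (10% FBS) without cells, and plates were read at 540/590 nm.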
The nature of assay [5]: qHTS assay to test for compound auto fluorescence at 535 nm (green) in HepG2 cell free culture (AID 720686). Further: potency means the concentration at half of the fitted maximal effect.
Assay [6] concerns the target Glucocorticoid receptor (Homo sapiens) (UniProt P04150). In words: qHTS assay to identify small molecule agonists of the glucocorticoid receptor (GR) signaling pathway (AID 720691; active means well fitted activation curve with a large enough effect in the signal ratio in the repeat runs, not every such curve was filed as active; the % refers to the signal ratio; further: potency means the concentration at half of the fitted maximal effect). The conditions noted are these: GR-bla HeLa, beta-lactamase reporter ratio, 18 h; activation: at 62.4 µM (top of the series). The procedure, abridged:
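Agonist-mode qHTS in HeLa cells stably expressing a glucocorticoid-response-element beta-lactamase reporter. Fluorescence intensity read with FRET substrate (2 h, room temperature) after 18 h compound treatment at 37 C.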

Assay [7] shares this target. In words: qHTS assay to identify small molecule antagonists of the glucocorticoid receptor (GR) signaling pathway (AID 720692; active means well fitted inhibition curve with a large enough effect in the signal ratio in the repeat runs, not every such curve was filed as active; the % refers to the signal ratio). Put shortly: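 Inhibition of dexamethasone-driven (5 nM final) beta-lactamase expression was measured in GRE-reporter HeLa cells over 18 h at 37C. Fluorescence was read after 2 h with the B/G FRET substrate at room temperature.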
Assay [8] can be described thus: qHTS assay to test for compound auto fluorescence at 460 nm (blue) in HEK293 cell free culture (AID 720681). Put shortly:
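Compounds were added to cell-free DMEM with 10% FBS and fluorescence read directly. The blue channel used 405 nm excitation and 460 nm emission, with triamterene as the reference fluorophore.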

The nature of assay [9]: qHTS assay to test for compound auto fluorescence at 460 nm (blue) in HepG2 cell free culture (AID 720685). Put shortly: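 Cell-free plates of MEM plus 10% FBS received 23 nL compound or DMSO vehicle; blue-channel (405/460 nm) intensity scored against triamterene as reference fluorophore.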
The nature of assay [10]: qHTS assay to test for compound auto fluorescence at 460 nm (blue) in HepG2 cells (AID 720687). The procedure, abridged: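 HepG2 cells in MEM with 10% FBS, attached overnight at 37 C, were exposed to compound or DMSO for 1 hr at 37 C, 5% CO2. Blue fluorescence was read at 405/460 nm, with triamterene as reference fluorophore.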

Inconclusive results are not listed. Active and inactive are the calls of the source. Unless noted, the call rests on the fitted dose curve; in most records, active means well fitted curve in the direction sought with a large enough effect in the repeat runs; inconclusive means weak or mixed curves; inactive means flat fitted curve, though single readings scatter. Positions of bridges follow the written chain, without caps; N, C: chain ends. Non-standard residues stand in square brackets, D forms with d. Residues, ends and D or L forms follow the SMILES beside them. ξ: configuration not given here. *: point of attachment. d(aThr) = C[C@@H](O)[C@@H](N)C(=O)O; ξThr(3R) = C[C@@H](O)C(N)C(=O)O; X3 = CC[C@@H](C)CCCCC(=O)*; dDab = NCC[C@@H](N)C(=O)O

The source of these data is PubChem BioAssay (Tox21).
Tags describe the fitted curve by direction and shape or compound fluorescence and quenching.

Sequence of Glucocorticoid receptor (Homo sapiens) (P04150 whole entry, looked up): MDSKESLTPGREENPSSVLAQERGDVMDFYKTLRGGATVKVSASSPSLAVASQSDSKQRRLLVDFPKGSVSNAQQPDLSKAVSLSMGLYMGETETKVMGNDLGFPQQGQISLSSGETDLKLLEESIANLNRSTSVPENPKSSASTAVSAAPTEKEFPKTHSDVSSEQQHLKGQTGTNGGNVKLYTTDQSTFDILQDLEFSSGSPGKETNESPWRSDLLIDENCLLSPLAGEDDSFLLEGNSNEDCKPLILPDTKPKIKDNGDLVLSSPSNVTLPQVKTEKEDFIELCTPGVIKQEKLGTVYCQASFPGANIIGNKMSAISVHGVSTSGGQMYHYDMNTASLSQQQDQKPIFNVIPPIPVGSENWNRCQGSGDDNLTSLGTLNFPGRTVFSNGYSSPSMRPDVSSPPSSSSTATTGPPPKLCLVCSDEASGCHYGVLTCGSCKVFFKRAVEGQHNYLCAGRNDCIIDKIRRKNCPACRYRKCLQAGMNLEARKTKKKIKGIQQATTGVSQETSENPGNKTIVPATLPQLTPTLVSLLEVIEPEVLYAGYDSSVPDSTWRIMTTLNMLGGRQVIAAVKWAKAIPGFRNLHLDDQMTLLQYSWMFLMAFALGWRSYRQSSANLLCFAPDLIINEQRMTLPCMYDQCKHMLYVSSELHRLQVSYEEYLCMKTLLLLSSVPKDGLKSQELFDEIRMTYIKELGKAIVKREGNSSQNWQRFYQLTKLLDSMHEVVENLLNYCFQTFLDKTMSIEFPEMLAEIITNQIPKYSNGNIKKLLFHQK

In the case of `COC(=O)[C@H]1[C@H]2C[C@@H]3c4[nH]c5cc(OC)ccc5c4CCN3C[C@H]2C[C@H](OC)[C@@H]1OC`, the Potency result in [1], in [2], in assay [3], in assay [4], in [5] and in assay [6] was “inactive” throughout. Also, in [7], the Potency result is “inactive”.

Turning to `CN1[C@@H]2CCC[C@H]1CC(NC(=O)c1nn(C)c3ccccc13)C2` (some centres not stated), the Potency entry in assay [1], in assay [8], in [3] and in assay [5] was “inactive” each time. In addition, the compound was classed as inactive in [9] and in assay [10].

`CCNC(=O)[C@@H]1CCCN1C(=O)[C@H](CCCN=C(N)N)NC(=O)[C@H](CC(C)C)NC(=O)[C@@H](CC(C)C)NC(=O)[C@H](Cc1ccc(O)cc1)NC(=O)[C@H](CO)NC(=O)[C@H](Cc1c[nH]c2ccccc12)NC(=O)[C@H](Cc1cnc[nH]1)NC(=O)[C@@H]1CCC(=O)N1`: the Potency entry in [1], in assay [8], in [4], in [5], in assay [6] and in assay [7] was “inactive” throughout. Further, the result in [9] and in [10] was inactive.

Consider `CC(=O)N=c1sc(S(N)(=O)=O)nn1C`, for which the Potency entry in assay [1], in [8], in [3], in assay [4], in assay [5] and in assay [6] was “inactive” each time. In addition, in assay [7], the Potency entry was “inactive”. Besides, the compound was classed as inactive in assay [9] and in assay [10].

On to `Cc1cc(-c2ccc(N=Nc3c(S(=O)(=O)O)cc4cc(S(=O)(=O)O)cc(N)c4c3O)c(C)c2)ccc1N=Nc1c(S(=O)(=O)O)cc2cc(S(=O)(=O)O)cc(N)c2c1O`, for which the Potency result in assay [1], in assay [8], in assay [3], in [4], in assay [5] and in assay [6] was “inactive” throughout. The compound was classed as inactive in [9] and in assay [10].

In the case of `CC[C@@H](C)CCCCC(=O)N[C@H](CCN)C(=O)N[C@@H](C(=O)N[C@H](CCN)C(=O)N[C@@H]1CCNC(=O)C([C@@H](C)O)NC(=O)[C@@H](CCN)NC(=O)[C@@H](CCN)NC(=O)[C@@H](CC(C)C)NC(=O)[C@@H](Cc2ccccc2)NC(=O)[C@@H](CCN)NC1=O)[C@@H](C)O` (stereo partly drawn) (X3-[dDab][d(aThr)][dDab][dDab][dDab][dF][dL][dDab][dDab][ξThr(3R)]; lactam 4-C), the Potency entry in assay [1], in assay [8], in assay [3], in [4], in [5] and in [6] was “inactive” in each case. Further, the Potency result in assay [7] was “inactive”. In addition, the compound was called inactive in assay [9] and in assay [10].

As to `COc1ccc(CCNCC(O)COc2cccc(C)c2)cc1OC` (configuration not stated), the Potency entry in assay [1], in assay [8], in assay [3], in [4], in [5] and in assay [6] was “inactive” each time. In addition, the Potency result in assay [7] is “inactive”. Further, in assay [9], the compound was called inactive.

As to `CC1(C)S[C@@H]2[C@H](NC(=O)C(C(=O)Oc3ccc4c(c3)CCC4)c3ccccc3)C(=O)N2[C@H]1C(=O)O` (some centres not stated), the Potency entry in assay [1], in assay [8], in [3], in [4], in assay [5] and in [6] was “inactive” each time. In assay [7], the Potency entry is “inactive”. Also, the call in [9] and in assay [10] was inactive.

Consider `CN(C)C=Nc1c(I)cc(I)c(CCC(=O)O)c1I`, for which the Potency result in assay [1], in assay [8], in assay [3], in [4] and in assay [5] was “inactive” in each case. Also, the compound was classed as inactive in assay [9] and in assay [10].

Turning to `Nc1c(Br)cc(Br)cc1CNC1CCC(O)CC1` (configuration not stated), the Potency result in assay [1], in [8], in assay [3], in [4], in assay [5] and in assay [6] was “inactive” throughout. Besides, the compound was classed as inactive in [9] and in assay [10].

For the compound `C[C@]12C=CC(=O)N[C@@H]1CC[C@@H]1[C@@H]2CC[C@]2(C)[C@@H](C(=O)Nc3cc(C(F)(F)F)ccc3C(F)(F)F)CC[C@@H]12`, the Potency result in assay [1], in assay [8], in [3], in assay [4] and in [5] was “inactive” each time. Further, the compound was classed as inactive in assay [9] and in assay [10]. Further, the Potency in [6] is 26.8 µM (active).

Regarding `CC[C@]1(O)CC2CN(CCc3c([nH]c4ccccc34)[C@@](C(=O)OC)(c3cc4c(cc3OC)N(C)[C@H]3[C@@](O)(C(N)=O)[C@H](O)[C@]5(CC)C=CCN6CC[C@]43[C@@H]65)C2)C1` (some centres not stated), the Potency result in assay [1], in assay [8], in [3], in [4], in [5] and in assay [6] was “inactive” each time. The result in assay [9] and in assay [10] was inactive.

`CCOC(=O)[C@H](CS)NCCN[C@@H](CS)C(=O)OCC`: the Potency entry in assay [1], in assay [8], in assay [3], in [4], in [5] and in assay [6] was “inactive” in each case. Further, the Potency result in assay [7] is “inactive”. In addition, the call in assay [9] and in assay [10] was inactive.

As to `Cc1cc2nc3c(=O)[nH]c(=O)nc-3n(C[C@H](O)[C@H](O)[C@H](O)COP(=O)(O)OP(=O)(O)OC[C@H]3O[C@@H](n4cnc5c(N)ncnc54)[C@H](O)[C@@H]3O)c2cc1C`, the Potency in assay [1] is 22.4 µM [fluorescent] (active); in [2], 15.8 µM [fluorescent] (active); in [5] it was 12.6 µM [fluorescent] (active). Besides, the Potency result in [3], in [4] and in assay [6] was “inactive” in each case. The result in assay [9] and in [10] was inactive.
